Assay results taken from ChEMBL document CHEMBL4513146, “CO-ADD screening of Karazin Kharkiv National University (Ukraine) compounds”.
Potency and affinity values are given separately.

Tests used:
[1] = tested on: Staphylococcus aureus; conditions: Concentration 32 ug.mL-1;; ASSAY_TEST Inhibition of Bacterial Growth; detection method Absorption (OD600); MEDIA CAMHB; plate type 384well; NBS; CORNING #3640; time 18 hr
[2] = tested on: Escherichia coli; conditions: Concentration 32 ug.mL-1;; ASSAY_TEST Inhibition of Bacterial Growth; detection method Absorption (OD600); MEDIA CAMHB; plate type 384well; NBS; CORNING #3640; time 18 hr

| Compound | Inhibition [1] | Inhibition [2] |
| --- | --- | --- |
| COc1ccc(CNC(=O)Cn2nc3c(N4CCOCC4)nccn3c2=O)cc1 | 22.13% | 3.1% |
| O=C(CSc1nnc2c(=O)n(-c3cccc(F)c3)ccn12)Nc1ccc(Br)cc1F | 15.57% | -1.22% |
| CC(C)Cn1c(=O)c2ccc(C(=O)NC3CCCCC3)cc2n2c(=O)n(CC#N)nc12 | 8.84% | -0.16% |
| CCCCn1c(=O)c2sccc2n2c(=O)n(CC(=O)N3CCC(Cc4ccccc4)CC3)nc12 | -14.82% | -3.89% |
| COc1cc(NC(=O)C(C)Sc2nnc3c(=O)n(-c4cccc(OC)c4)ccn23)cc(OC)c1 (stereo not given) | -2.41% | -14.15% |
| COc1ccc(CNC(=O)Cn2nc3c(N4CC(C)CC(C)C4)nccn3c2=O)cc1 (stereo not given) | 7.67% | -5.82% |
| O=c1n(Cc2cccc(C(F)(F)F)c2)nc2c(S(=O)(=O)N3CCCCCC3)cccn12 | 5.28% | -7.6% |
| CCOC(=O)c1ccc(NC(=O)Cn2nc3c4cc(-c5ccc(Cl)cc5)nn4ccn3c2=O)cc1 | 1.13% | -5.39% |
| COc1cccc(Oc2nccn3c(=O)n(CC(=O)Nc4ccc(Br)cc4F)nc23)c1 | 14.87% | -0.07% |
| CCCCc1ccc(NC(=O)Cn2nc3c(N4CCN(c5ccccc5C)CC4)nccn3c2=O)cc1 | 0.53% | -13.2% |
| COc1cc(NC(=O)CSc2nnc3c(=O)n(-c4ccccc4)ccn23)cc(OC)c1 | 14.02% | 0.85% |
| COC(=O)c1ccc(CN(c2cccc(F)c2)S(=O)(=O)c2ccc3nncn3c2)o1 | 9.42% | -3.46% |
| Cc1cccc(-c2nc(CSc3nc4ccccc4n4c(C)nnc34)c(C)o2)c1 | 9.9% | 1.23% |
| COc1cccc(-n2ccn3c(SCC(=O)c4cc(C)ccc4C)nnc3c2=O)c1 | 11.66% | -1.7% |
| Cc1ccc(NC(=O)CSc2nc3ccccc3n3c(C(C)C)nnc23)cc1Cl | -8.33% | -6.42% |
| Cc1cccc(Sc2nccn3c(=O)n(CC(=O)N4CCN(c5ccc(F)cc5)CC4)nc23)c1 | -10.95% | -6.75% |
| CCCCOc1ccc(-c2cc3c4nnc(SCC(=O)NCc5ccc(C)cc5)n4ccn3n2)cc1 | 2.78% | -5.47% |
| Cc1ccc(CN(c2ccc(C(C)C)cc2)S(=O)(=O)c2cccn3c(C)nnc23)cc1 | 3.26% | -8.61% |
| COc1ccc(NC(=O)C(C)Sc2nnc3c(=O)n(-c4ccccc4)ccn23)cc1 (stereo not given) | 4.59% | 4.26% |
| Cc1cccc(Oc2nccn3c(=O)n(CC(=O)N4CCN(c5ccc(F)cc5)CC4)nc23)c1C | 3.93% | -6.71% |
| NC(=O)Cn1nc2n(CCC(=O)NC3CCCCC3)c(=O)c3ccccc3n2c1=O | 4.99% | 0.77% |
| O=C(Cn1nc2ccc(Sc3cccc(F)c3)nn2c1=O)Nc1ccc(Cl)cc1 | 7.1% | -8.49% |
| Cc1cc2nn(CC(=O)Nc3cc(F)ccc3C)c(=O)n2c(Nc2ccc(F)cc2)n1 | 4.25% | -5.18% |
| CCOc1ccc(NC(=O)Cn2nc3c(Sc4cccc(F)c4)nccn3c2=O)cc1 | 1.32% | -8.75% |
| Cc1cc2nn(CC(=O)Nc3cc(F)cc(F)c3)c(=O)n2c(Nc2ccccc2C)n1 | 5.53% | -3.12% |
